The term AC50 denotes the concentration giving half of the maximal activity seen.

Experimental findings from PubChem BioAssay (EPA / NIEHS) are described below.

Records with an inconclusive call do not appear. The source made the active and inactive calls. The calls were made as follows, unless noted: active = hit-call score of the fitted dose curve at least 0.9, where 1 is the maximum; inconclusive = response in the unintended direction; inactive = score below 0.9.

Experiment [1] has as its target Retinoic acid receptor alpha (Homo sapiens) (UniProt P10276). Briefly: ATG_RARa_TRANS: Attagene TRANS-FACTORIAL HepG2 Assay for human Retinoic Acid Receptor alpha (RARa) (AID 2283005). Summed up:
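HepG2 cells transiently transfected with multiple reporter units expressing chimeric RARα-GAL4 fusion, with GAL4-UAS-driven reporters. After 24 h compound exposure, reporter mRNA induction quantified by RT-PCR and capillary electrophoresis with fluorescent labeling; gain-of-signal fitted relative to DMSO control.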

The target of experiment [2] is Peroxisome proliferator-activated receptor gamma (Homo sapiens) (UniProt P37231). Briefly: ATG_PPARg_TRANS: Attagene TRANS-FACTORIAL HepG2 Assay for human Peroxisome Proliferator-activated Receptor-gamma (PPARg) (AID 2283007). In outline: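 Liver-derived HepG2 cells expressing an exogenous NR-Gal4 chimera alongside GAL4-UAS reporter genes; 24 h exposure. Fluorescence of reporter RT-PCR products, separated by capillary electrophoresis, gives mRNA induction relative to DMSO.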

Experiment [3] concerns the target Nuclear receptor subfamily 1 group I member 2 (Homo sapiens) (UniProt O75469). Put plainly: ATG_PXR_TRANS: Attagene TRANS-FACTORIAL HepG2 Assay for human Pregnane X Receptor (PXR) (AID 2283008). In outline: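 Transactivation by exogenous PXR–GAL4 fusion measured as reporter transcript induction after 24 h compound treatment of transfected human HepG2 cells. Read-out via RT-PCR and capillary electrophoresis of labelled fragments, fitted upward relative to DMSO.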

The target of experiment [4] is human RAR-related Orphan Receptor gamma (RORg), RORC (gene 6097) (UniProt P51449). Put plainly: ATG_RORg_TRANS: Attagene TRANS-FACTORIAL HepG2 Assay for human RAR-related Orphan Receptor gamma (RORg) (AID 2283011). In outline: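 Reporter transcripts from a transfected RORg-GAL4 chimera in HepG2 cells were quantified 24 h after dosing by RT-PCR, 6-FAM labelling, HpaI digestion and capillary electrophoresis; increases over DMSO baseline were fitted.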

For experiment [5], the target named is Retinoic acid receptor RXR-alpha (Homo sapiens) (UniProt P19793). Briefly: ATG_RXRa_TRANS: Attagene TRANS-FACTORIAL HepG2 Assay for human Retinoid X Receptor alpha (RXRa) (AID 2283012). In outline: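 Read-out: fluorescent reporter-transcript fragments quantified by capillary electrophoresis after RT-PCR. Transiently transfected HepG2 cells carrying GAL4-UAS reporters and NR-GAL4 chimeras were exposed to chemical for 24 h; activity scored as increase over DMSO.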

The target in experiment [6] is human Retinoid X Receptor beta (RXRb), RXRB (gene 6257) (UniProt P28702). Put plainly: ATG_RXRb_TRANS: Attagene TRANS-FACTORIAL HepG2 Assay for human Retinoid X Receptor beta (RXRb) (AID 2283013). In outline:
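Read-out: reporter mRNA induction via RT-PCR plus capillary electrophoresis fluorescence, analysed as signal increase relative to DMSO. Cells were human HepG2, transiently transfected with GAL4-UAS reporter constructs and chimeric receptor-Gal4 fusions, dosed for 24 h.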

In experiment [7] the target is human RAR-related Orphan Receptor beta (RORb), RORB (gene 6096) (UniProt Q92753). Briefly: ATG_RORb_TRANS: Attagene TRANS-FACTORIAL HepG2 Assay for human RAR-related Orphan Receptor beta (RORb) (AID 2283010). Summed up: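 HepG2, transient MRTU transfection (GAL4-UAS reporters, exogenous NR-Gal4 chimeras); 24 h compound exposure; total RNA → RT-PCR → 6-FAM primer extension → HpaI digest → CE fluorescence. Positive direction vs DMSO baseline.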

The target of experiment [8] is human Thyroid Receptor alpha (THRa1), THRA (gene 7067) (UniProt P10827). Briefly: ATG_THRa1_TRANS: Attagene TRANS-FACTORIAL HepG2 Assay for human Thyroid Receptor alpha (THRa1) (AID 2283014). Summed up: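 Transcripts from GAL4-UAS-driven reporters, measured after 24 h compound exposure by RT-PCR plus capillary electrophoresis of 6-FAM-labeled fragments, were fitted for gain of signal relative to DMSO. Cells: transiently transfected HepG2 expressing NR-Gal4 chimeras.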

Experiment [9] has as its target human Vitamin D Receptor (VDR), VDR (gene 7421) (UniProt P11473). Briefly: ATG_VDR_TRANS: Attagene TRANS-FACTORIAL HepG2 Assay for human Vitamin D Receptor (VDR) (AID 2283022). Summed up: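 Transactivation by an exogenous VDR-Gal4 chimera in transiently transfected HepG2 cells was measured as reporter transcript level 24 hours after chemical treatment. RT-PCR products were analysed by capillary electrophoresis and fitted in the positive direction relative to DMSO.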

Read-out in experiment [10]: E-selectin (Homo sapiens) (UniProt P16581)
Briefly: BSK_3C_Eselectin: BioMAP Diversity Plus: 3C Assay for Eselectin Biomarker Activity (AID 2283015; active = hit-call score of the fitted dose curve at least 0.9, where 1 is the maximum; inactive = score below 0.9). As to conditions: primary human endothelial cells (HUVEC); actives raise or lower the signal. In outline:
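E-selectin ELISA readout, fitted bidirectionally relative to DMSO, taken 24 h post-dosing in HUVEC cultures of the 3C system. Overt cytotoxicity tracked with sulforhodamine B staining of parallel wells.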

Read-out in experiment [11]: Interleukin-1 alpha (IL1a), IL1A (gene 3552)
Put plainly: BSK_BE3C_IL1a: BioMAP Diversity Plus: BE3C Assay for Interleukin-1 alpha (IL1a) Biomarker Activity (AID 2283016; active = hit-call score of the fitted dose curve at least 0.9, where 1 is the maximum; inactive = score below 0.9). The settings on record: primary human bronchial epithelial cells; actives raise or lower the signal. In outline: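 ELISA read-out of IL-1a from human lung bronchial epithelial primary cells, 24 h post-dose. Gain or loss of signal fitted relative to DMSO negative control.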

Read-out in experiment [12]: Monocyte Chemoattractant Protein-1 (MCP1), CCL2 (gene 6347)
Briefly: BSK_3C_MCP1: BioMAP Diversity Plus: 3C Assay for Monocyte Chemoattractant Protein-1 (MCP1) Biomarker Activity (AID 2283017; active = hit-call score of the fitted dose curve at least 0.9, where 1 is the maximum; inactive = score below 0.9). As to conditions: primary human endothelial cells (HUVEC); actives raise or lower the signal. Summed up: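 MCP-1 was measured by ELISA 24 h after dosing in primary HUVEC 3C cultures and fitted in both directions relative to DMSO; cytotoxicity was checked by SRB total-protein staining in parallel wells.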

Read-out in experiment [13]: Monocyte Chemoattractant Protein-1 (MCP1), CCL2 (gene 6347)
Put plainly: BSK_4H_MCP1: BioMAP Diversity Plus: 4H Assay for Monocyte Chemoattractant Protein-1 (MCP1) Biomarker Activity (AID 2283018; active = hit-call score of the fitted dose curve at least 0.9, where 1 is the maximum; inactive = score below 0.9). As to conditions: primary human endothelial cells (HUVEC); actives raise or lower the signal. In outline: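 HUVEC primary cells, 24 h post-dose, MCP-1 by ELISA. Gain or loss of signal fitted bidirectionally vs DMSO baseline. Cytotoxicity: SRB stain (0.1% after 10% TCA fixation), read 560 nm, parallel cultures.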

Read-out in experiment [14]: Human Leukocyte Antigen - DR isotype (HLADR), HLA-DRA (gene 3122)
Put plainly: BSK_3C_HLADR: BioMAP Diversity Plus: 3C Assay for Human Leukocyte Antigen - DR isotype (HLADR) Biomarker Activity (AID 2283019; active = hit-call score of the fitted dose curve at least 0.9, where 1 is the maximum; inactive = score below 0.9). As to conditions: primary human endothelial cells (HUVEC); actives raise or lower the signal. In outline: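 Bidirectional fitting against DMSO was applied to the HLA-DR ELISA signal from human umbilical vein endothelial cells, 24 h post-dose. Cytotoxicity came from parallel SRB total-protein staining; 3C proliferation was counted by SRB at 48 h.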

Read-out in experiment [15]: Interleukin-8 (IL8), CXCL8 (gene 3576)
Put plainly: BSK_3C_IL8: BioMAP Diversity Plus: 3C Assay for Interleukin-8 (IL8) Biomarker Activity (AID 2283020; active = hit-call score of the fitted dose curve at least 0.9, where 1 is the maximum; inactive = score below 0.9). The settings on record: primary human endothelial cells (HUVEC); actives raise or lower the signal. Summed up: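 HUVEC, 3C stimulation; 24 h compound exposure; IL-8 read by ELISA; gain or loss of signal fitted relative to DMSO control.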

Read-out in experiment [16]: Monokine induced gamma interferon (MIG), CXCL9 (gene 4283)
Put plainly: BSK_3C_MIG: BioMAP Diversity Plus: 3C Assay for Monokine induced gamma interferon (MIG) Biomarker Activity (AID 2283021; active = hit-call score of the fitted dose curve at least 0.9, where 1 is the maximum; inactive = score below 0.9). As to conditions: primary human endothelial cells (HUVEC); actives raise or lower the signal. In outline: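 HUVEC, 3C system; 24 h chemical exposure; MIG by ELISA; bidirectional fit vs DMSO baseline.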

Sequence of Nuclear receptor subfamily 1 group I member 2 (Homo sapiens) (O75469 whole entry, looked up, the tested form may be a part): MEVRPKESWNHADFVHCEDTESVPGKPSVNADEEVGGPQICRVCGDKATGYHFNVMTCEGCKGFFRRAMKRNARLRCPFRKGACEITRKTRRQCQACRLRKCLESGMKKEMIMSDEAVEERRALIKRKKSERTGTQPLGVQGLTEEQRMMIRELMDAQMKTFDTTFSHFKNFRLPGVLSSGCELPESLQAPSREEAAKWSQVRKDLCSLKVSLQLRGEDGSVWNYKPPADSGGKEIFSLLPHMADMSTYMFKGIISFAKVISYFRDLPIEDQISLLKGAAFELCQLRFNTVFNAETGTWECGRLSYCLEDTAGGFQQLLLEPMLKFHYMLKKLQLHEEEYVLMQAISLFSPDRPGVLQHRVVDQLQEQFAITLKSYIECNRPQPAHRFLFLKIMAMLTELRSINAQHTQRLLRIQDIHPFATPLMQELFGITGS
Sequence of human Retinoid X Receptor beta (RXRb), RXRB (gene 6257) (P28702 whole entry, looked up, the tested form may be a part): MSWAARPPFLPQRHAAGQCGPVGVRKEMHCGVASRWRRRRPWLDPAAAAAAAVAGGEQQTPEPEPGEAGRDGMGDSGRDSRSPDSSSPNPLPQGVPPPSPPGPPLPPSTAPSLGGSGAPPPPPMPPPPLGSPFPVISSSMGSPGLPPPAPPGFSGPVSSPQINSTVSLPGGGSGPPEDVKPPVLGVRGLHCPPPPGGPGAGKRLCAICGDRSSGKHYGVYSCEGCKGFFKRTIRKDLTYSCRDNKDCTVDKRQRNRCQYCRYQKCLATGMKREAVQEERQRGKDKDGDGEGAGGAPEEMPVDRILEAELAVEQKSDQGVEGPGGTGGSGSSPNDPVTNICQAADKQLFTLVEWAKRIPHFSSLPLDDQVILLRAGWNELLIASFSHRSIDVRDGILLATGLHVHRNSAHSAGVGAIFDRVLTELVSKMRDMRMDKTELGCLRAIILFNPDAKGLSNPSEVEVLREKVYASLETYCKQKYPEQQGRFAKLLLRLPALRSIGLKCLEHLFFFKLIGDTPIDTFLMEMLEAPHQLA
Sequence of Retinoic acid receptor RXR-alpha (Homo sapiens) (P19793 whole entry, looked up, the tested form may be a part): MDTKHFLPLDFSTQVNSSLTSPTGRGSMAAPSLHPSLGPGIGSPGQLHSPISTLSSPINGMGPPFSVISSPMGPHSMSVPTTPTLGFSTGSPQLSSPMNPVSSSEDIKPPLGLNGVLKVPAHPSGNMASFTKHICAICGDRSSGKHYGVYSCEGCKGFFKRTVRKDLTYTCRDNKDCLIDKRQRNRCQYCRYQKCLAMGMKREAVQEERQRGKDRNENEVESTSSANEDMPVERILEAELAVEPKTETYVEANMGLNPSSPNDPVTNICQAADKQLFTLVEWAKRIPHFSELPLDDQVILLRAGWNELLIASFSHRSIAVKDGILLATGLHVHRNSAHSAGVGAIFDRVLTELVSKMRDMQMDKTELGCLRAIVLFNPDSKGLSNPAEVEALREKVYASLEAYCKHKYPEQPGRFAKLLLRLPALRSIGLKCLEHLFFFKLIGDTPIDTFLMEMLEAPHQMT
Sequence of Peroxisome proliferator-activated receptor gamma (Homo sapiens) (P37231 whole entry, looked up, the tested form may be a part): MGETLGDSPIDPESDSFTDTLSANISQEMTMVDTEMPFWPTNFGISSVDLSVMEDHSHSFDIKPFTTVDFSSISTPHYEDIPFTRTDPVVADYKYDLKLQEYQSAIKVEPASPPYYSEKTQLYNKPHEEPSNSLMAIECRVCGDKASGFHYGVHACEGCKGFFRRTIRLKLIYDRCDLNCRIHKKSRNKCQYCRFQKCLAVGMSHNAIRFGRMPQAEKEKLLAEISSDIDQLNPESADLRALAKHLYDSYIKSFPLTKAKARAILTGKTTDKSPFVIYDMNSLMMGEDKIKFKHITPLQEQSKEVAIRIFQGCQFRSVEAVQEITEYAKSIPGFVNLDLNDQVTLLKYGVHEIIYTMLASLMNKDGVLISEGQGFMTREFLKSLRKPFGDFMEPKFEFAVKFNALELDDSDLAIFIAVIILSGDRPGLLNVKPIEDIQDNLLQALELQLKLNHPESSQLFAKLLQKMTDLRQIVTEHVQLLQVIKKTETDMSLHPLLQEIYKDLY
Sequence of human RAR-related Orphan Receptor gamma (RORg), RORC (gene 6097) (P51449 whole entry, looked up, the tested form may be a part): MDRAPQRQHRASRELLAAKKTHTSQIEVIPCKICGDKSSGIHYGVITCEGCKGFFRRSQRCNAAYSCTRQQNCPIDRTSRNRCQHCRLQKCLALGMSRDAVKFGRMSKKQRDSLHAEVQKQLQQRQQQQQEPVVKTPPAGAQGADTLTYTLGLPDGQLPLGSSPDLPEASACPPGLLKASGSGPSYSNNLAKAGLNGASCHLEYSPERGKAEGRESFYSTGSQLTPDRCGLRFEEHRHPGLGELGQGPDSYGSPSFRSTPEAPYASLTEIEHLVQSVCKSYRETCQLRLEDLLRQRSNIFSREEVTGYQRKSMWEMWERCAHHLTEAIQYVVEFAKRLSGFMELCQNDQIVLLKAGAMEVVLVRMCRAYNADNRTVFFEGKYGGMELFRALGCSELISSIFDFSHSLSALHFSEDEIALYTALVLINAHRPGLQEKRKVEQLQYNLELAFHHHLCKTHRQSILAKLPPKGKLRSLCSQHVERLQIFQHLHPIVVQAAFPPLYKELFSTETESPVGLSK
Sequence of human Thyroid Receptor alpha (THRa1), THRA (gene 7067) (P10827 whole entry, looked up, the tested form may be a part): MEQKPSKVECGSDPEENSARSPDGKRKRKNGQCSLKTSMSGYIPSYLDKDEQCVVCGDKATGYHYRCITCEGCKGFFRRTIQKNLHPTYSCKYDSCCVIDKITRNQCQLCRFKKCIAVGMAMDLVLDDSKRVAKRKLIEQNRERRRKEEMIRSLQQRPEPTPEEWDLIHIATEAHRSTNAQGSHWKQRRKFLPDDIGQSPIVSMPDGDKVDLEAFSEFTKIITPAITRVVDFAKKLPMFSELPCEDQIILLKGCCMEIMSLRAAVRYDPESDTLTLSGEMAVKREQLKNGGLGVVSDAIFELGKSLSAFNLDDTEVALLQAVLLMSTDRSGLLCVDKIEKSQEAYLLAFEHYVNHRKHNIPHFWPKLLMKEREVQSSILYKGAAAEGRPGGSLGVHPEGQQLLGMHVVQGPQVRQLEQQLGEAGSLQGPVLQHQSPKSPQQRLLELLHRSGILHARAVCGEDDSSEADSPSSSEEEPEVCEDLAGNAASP
Sequence of human Vitamin D Receptor (VDR), VDR (gene 7421) (P11473 whole entry, looked up, the tested form may be a part): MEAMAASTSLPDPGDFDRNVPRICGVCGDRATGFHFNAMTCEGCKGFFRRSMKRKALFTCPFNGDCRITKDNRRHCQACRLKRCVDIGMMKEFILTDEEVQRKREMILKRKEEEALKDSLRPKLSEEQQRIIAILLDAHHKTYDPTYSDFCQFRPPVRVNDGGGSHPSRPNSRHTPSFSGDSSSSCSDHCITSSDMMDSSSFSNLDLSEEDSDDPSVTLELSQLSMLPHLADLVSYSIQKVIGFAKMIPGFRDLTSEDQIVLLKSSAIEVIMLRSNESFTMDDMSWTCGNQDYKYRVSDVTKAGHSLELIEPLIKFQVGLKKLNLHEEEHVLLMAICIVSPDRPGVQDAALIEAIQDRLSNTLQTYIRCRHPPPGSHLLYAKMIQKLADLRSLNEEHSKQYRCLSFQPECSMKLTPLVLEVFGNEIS
Sequence of Retinoic acid receptor alpha (Homo sapiens) (P10276 whole entry, looked up, the tested form may be a part): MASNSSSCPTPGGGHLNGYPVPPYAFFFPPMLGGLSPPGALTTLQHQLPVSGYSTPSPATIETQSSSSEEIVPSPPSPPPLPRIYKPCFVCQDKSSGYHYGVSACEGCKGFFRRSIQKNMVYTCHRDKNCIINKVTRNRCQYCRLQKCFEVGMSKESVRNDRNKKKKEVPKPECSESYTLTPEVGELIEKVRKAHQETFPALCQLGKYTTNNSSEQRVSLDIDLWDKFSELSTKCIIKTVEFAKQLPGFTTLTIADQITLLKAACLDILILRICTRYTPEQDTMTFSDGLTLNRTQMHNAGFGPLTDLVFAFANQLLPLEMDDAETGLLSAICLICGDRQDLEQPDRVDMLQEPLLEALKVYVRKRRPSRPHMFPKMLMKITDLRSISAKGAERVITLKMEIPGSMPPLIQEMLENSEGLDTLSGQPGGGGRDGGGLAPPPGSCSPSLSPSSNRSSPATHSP
Sequence of human RAR-related Orphan Receptor beta (RORb), RORB (gene 6096) (Q92753 whole entry, looked up, the tested form may be a part): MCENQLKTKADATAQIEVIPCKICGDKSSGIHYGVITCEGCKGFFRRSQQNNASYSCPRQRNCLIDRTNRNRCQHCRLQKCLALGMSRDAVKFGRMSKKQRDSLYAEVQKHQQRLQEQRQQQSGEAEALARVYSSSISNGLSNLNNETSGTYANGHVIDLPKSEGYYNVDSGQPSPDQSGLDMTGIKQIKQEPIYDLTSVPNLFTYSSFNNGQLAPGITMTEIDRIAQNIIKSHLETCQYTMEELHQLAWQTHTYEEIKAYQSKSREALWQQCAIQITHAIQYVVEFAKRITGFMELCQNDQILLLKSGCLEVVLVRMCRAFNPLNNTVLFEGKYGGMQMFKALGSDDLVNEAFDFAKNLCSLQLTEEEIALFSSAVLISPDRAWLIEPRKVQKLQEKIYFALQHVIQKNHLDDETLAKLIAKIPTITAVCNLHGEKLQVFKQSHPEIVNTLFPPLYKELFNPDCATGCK
Sequence of E-selectin (Homo sapiens) (P16581 whole entry, looked up): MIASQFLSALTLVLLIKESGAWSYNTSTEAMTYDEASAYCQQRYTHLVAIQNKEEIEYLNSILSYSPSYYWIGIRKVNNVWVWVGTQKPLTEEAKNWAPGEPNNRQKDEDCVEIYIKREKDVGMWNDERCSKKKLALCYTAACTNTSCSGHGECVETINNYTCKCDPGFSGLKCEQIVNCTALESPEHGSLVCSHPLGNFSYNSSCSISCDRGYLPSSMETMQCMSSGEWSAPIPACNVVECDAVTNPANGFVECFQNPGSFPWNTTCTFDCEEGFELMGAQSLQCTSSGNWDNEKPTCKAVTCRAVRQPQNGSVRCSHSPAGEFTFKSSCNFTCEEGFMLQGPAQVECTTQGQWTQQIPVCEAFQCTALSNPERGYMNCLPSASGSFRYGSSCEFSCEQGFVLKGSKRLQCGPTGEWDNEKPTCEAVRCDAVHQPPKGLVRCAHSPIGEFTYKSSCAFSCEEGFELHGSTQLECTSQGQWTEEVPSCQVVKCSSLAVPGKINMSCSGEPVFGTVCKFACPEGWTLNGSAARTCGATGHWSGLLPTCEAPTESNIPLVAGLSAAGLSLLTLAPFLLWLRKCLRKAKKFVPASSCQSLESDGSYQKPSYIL

As to `CCCCCCCCCCBr`, the outcome in experiment [1], in [3], in experiment [4] and in [5] was inactive. Also, the results for the AC50 in [2] and in [6] were 19.8 µM (active) and 100 µM (active), respectively.
Turning to `O=C/C(Cl)=C(/Cl)C(=O)O`, the AC50 in experiment [2] was 46.7 µM (active). Moreover, the molecule was called inactive in [3], in [7], in experiment [4], in experiment [5], in experiment [6] and in [8].
Take `C=CC(=O)[O][Sn]([CH2]CCC)([CH2]CCC)[CH2]CCC`: the AC50 was 0.0934 µM (active) in experiment [2], 0.237 µM (active) in experiment [3], 0.00177 µM (active) in experiment [5] and 0.000682 µM (active) in experiment [6]. Also, in experiment [8], the molecule was classed as inactive.
Take `[F][Sn]([c]1ccccc1)([c]1ccccc1)[c]1ccccc1`: the AC50 in [2] was 0.0401 µM (active); in [5], 0.00404 µM (active); in experiment [6] it was 0.00128 µM (active). In addition, the molecule was called inactive in experiment [3].
Turning to `CCCCC(CC)C(=O)Cl` (stereo unspecified), the molecule was called inactive in [2], in experiment [3] and in [4].
Take `OC(c1ccc(Cl)cc1)(c1ccc(Cl)cc1)c1cccnc1`: the molecule was classed as inactive in experiment [2], in [3], in experiment [5] and in experiment [9].
As for `O=C(NC(=O)c1c(F)cccc1F)Nc1ccc(Cl)cc1`, the AC50 in experiment [2] was 0.636 µM (active). In addition, the molecule was classed as inactive in [3], in experiment [6], in experiment [8] and in experiment [9].
Turning to `O=NN1CCCCCCC1`, the molecule was called inactive in experiment [2], in [3], in experiment [5] and in experiment [6].
Regarding `CC1CC(=O)O1` (stereo unspecified), the result in experiment [2], in [3], in [4] and in [6] was inactive.
With `C=C(C)C(=O)OCC(CC)CCCC` (stereo unspecified), the molecule was called inactive in experiment [2], in experiment [3], in [5], in [6] and in experiment [8].
Take `CC(C)[C@H](C(=O)OC(C#N)c1cccc(Oc2ccccc2)c1)c1ccc(OC(F)F)cc1` (stereo partly specified): the molecule was classed as inactive in [2], in experiment [5] and in [8]. The AC50 in experiment [3] is 0.693 µM (active).
In the case of `Oc1cc(Cl)c(Cl)cc1Cl`, the half-maximal activity concentration (AC50) in experiment [2] was 55.9 µM (active); in experiment [6], 151 µM (active); in experiment [10] it was 35.4 µM (active); in [12], 33.3 µM (active); in experiment [13], 20 µM (active); in experiment [14] it was 16.8 µM (active). The AC50 in experiment [15] was 31.7 µM (active). For the same molecule, the result in experiment [3], in experiment [5], in experiment [8], in experiment [11] and in experiment [16] was inactive.
For the molecule `O=C(NC(=O)c1c(F)cccc1F)Nc1cc(Cl)c(Oc2ncc(C(F)(F)F)cc2Cl)c(Cl)c1`, the call in experiment [2], in [3] and in [8] was inactive.
Regarding `CN(N=O)c1ccc([N+](=O)[O-])cc1`, the AC50 is 31.9 µM (active) in [2] and 19.8 µM (active) in experiment [3]. Moreover, the outcome in experiment [5], in [6] and in experiment [8] was inactive.
